# According to PubChem BioAssay (NCATS):
# “And” between values parts separate entries of the source, which are not always exact repeats. Equal entries are not always repeated. Results filed as inconclusive are left out. A call without a number means that no potency is given here. The source made the active and inactive calls. Unless noted, calls follow the shape of the dose curve; as a rule, active = well fitted curve in the direction sought with a large enough effect; inconclusive = small, poorly fitted or top-dose-only effect, or another doubt; inactive = no such curve, though single readings can be large or run the other way.
# How the values were obtained:
# [1] = qHTS drug screen for cell cycle checkpoint inhibitors in PARPi-resistant BRCA-mutant ovarian cancer cell lines. (AID 1963452; calls by dose curve; also: potency is read from the fitted curve at half-maximal effect); conditions: PEO1/OlaR viability, CellTiter-Glo luminescence, 96 h; for Z-AUC: stronger effect = lower value
# Summary of the method: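 PEO1, PEO4 and PEO1/OlaR ovarian cancer cells, 600 per well, exposed 96 h at 37C to a dilution series. Viability read by CellTiter-Glo luminescence, normalized to DMSO and empty wells; activity summarized as Z-AUC.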
# [2] = qHTS for inhibitors of Rabies Virus screened against the NCATS CANVASS Library (AID 1347402; calls by dose curve); conditions: Rabies virus infection cell assay; series mostly up to 45.9 µM
# [3] = Validation of Assay for Modulators of Lamin A Splicing (AID 1459; active = well fitted curve in the direction sought with a large enough effect in the signal ratio; the % refers to the signal ratio;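 also: cells exposed to compound for two days before reading; ratio rise marks activators and ratio drop marks inhibitors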); conditions: Lamin A splicing dual RFP/GFP fluorescence reporter; series mostly up to 9.22 µM
# Summary of the method: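 S3 HeLa stably expressing lamin A-EGFP splicing minigene and DsRed2, 600 cells/well in Opti-MEM with 2% FBS, treated 48 h at 37C; laser-scanning cytometry gives GFP/RFP total intensity ratio; ancitabine positive control, 0.5% DMSO vehicle.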
# [4] = molecular target: Galactokinase (Homo sapiens) (UniProt P51570); assay: qHTS Validation Assay for Inhibitors of Human Galactokinase (GALK) (AID 493189); conditions: purified human GALK enzyme activity, qHTS 7-point titration; series mostly up to 57.5 µM
# Summary of the method: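 GALK (5 nM) with 35 uM ATP and 100 uM galactose in HEPES pH 8.0 with MgCl2, NaCl, DTT and BSA. Reaction ran 1 h at room temperature. Residual ATP read by Kinase-Glo Plus luminescence.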
# [5] = qHTS Assay for Lipid Storage Modulators (AID 1519; calls by dose curve); conditions: Drosophila S3 cells, BODIPY lipid droplet/cell ratio, laser cytometry, cells loaded with oleic acid; for activity change, negative = inhibition: at 57.5 µM (top of the series)
# Summary of the method: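 Cells seeded at 5,000 per well were treated with compounds over a concentration series and loaded with oleic acid (400 uM, as added). Lipid droplet fluorescence (488 nm excitation, 500-530 nm channel) was read by laser-scanning cytometry and normalized to 20 uM Triacsin C.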
# [6] = measured here: PEO1 parental Z-AUC
# [7] = measured here: cell count channel max response
# [8] = measured here: lipid channel max response
# Sequence of Galactokinase (Homo sapiens) (P51570 whole entry, looked up): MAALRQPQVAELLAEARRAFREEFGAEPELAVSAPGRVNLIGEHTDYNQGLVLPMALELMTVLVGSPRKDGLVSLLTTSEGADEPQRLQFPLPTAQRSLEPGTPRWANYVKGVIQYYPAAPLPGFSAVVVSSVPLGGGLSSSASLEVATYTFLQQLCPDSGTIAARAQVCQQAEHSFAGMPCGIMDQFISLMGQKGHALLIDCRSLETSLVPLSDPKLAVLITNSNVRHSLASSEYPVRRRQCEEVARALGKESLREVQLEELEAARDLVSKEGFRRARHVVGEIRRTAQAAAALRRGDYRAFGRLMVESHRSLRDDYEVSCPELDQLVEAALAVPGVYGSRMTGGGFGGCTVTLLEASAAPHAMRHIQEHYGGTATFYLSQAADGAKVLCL
smiles,measurement,setting,value
CO/C1=C/C(C)=C\[C@@H](C)[C@@H](O)[C@@H](C)C/C(C)=C\C=C/[C@H](OC)[C@@H]([C@@H](C)[C@@H](O)[C@H](C)[C@@]2(O)C[C@@H](O)[C@H](C)[C@@H](C(C)C)O2)OC1=O,Z-AUC,[1],-2.07 (inactive)
same,Z-AUC,[1]; [6],-2.1
same,Z-AUC,[1]; measured here: PEO4 Z-AUC,-2.32
CCCCCCC(C)(C)c1cc(O)c2c(c1)OC(C)(C)C1CC=C(CO)C[C@H]21 (stereo partly drawn),Z-AUC,[1],1.02 (inactive)
same,Z-AUC,[1]; [6],0.553
same,Z-AUC,[1]; measured here: PEO4 Z-AUC,0.644
N#CC(O[C@@H]1O[C@H](CO[C@@H]2O[C@H](CO)[C@@H](O)[C@H](O)[C@H]2O)[C@@H](O)[C@H](O)[C@H]1O)c1ccccc1 (stereo partly drawn),Z-AUC,[1],0.897 (inactive)
same,Z-AUC,[1]; [6],0.644
same,Z-AUC,[1]; measured here: PEO4 Z-AUC,0.881
C=C[C@@]1(C)CC[C@@H]([C@H](C)C(C)=O)O1,outcome,[2],inactive
COc1ccc2c(c1O)-c1cccc3c1C(C2)N(C)CC3 (stereo not drawn),outcome,[3],inactive
same,outcome,[4],inactive
Oc1ccc2c3c1O[C@H]1[C@@H](O)CC[C@@]4(O)C(C2)N(CC2CCC2)CCC314 (stereo partly drawn),outcome,[3],inactive
same,outcome,[4],inactive
C[C@H]1C2Cc3ccc(O)cc3[C@]1(C)CCN2CC1CC1,outcome,[3],inactive
same,outcome,[4],inactive
NNCc1cccc(O)c1,outcome,[3],inactive
same,outcome,[4],inactive
C#CCN(C)C(C)Cc1ccccc1 (stereo not drawn),outcome,[3],inactive
same,"activity change, negative = inhibition",[5],2.75% (inactive)
same,max response,[5]; [7],64.3%
same,max response,[5]; [8],65.5%
same,outcome,[4],inactive
CC[C@@H](CO)NC(=O)[C@H]1C=C2c3cccc4c3c(cn4C)C[C@H]2N(C)C1,outcome,[3],inactive
same,"activity change, negative = inhibition",[5],2.02% (inactive)
same,max response,[5]; [7],18.8%
same,max response,[5]; [8],22.3%
same,outcome,[4],inactive
C[C@H]1OC[C@@H](C[N+](C)(C)C)O1,outcome,[3],inactive
same,outcome,[4],inactive
Nc1ncnc2c1ncn2[C@@H]1O[C@H](COP(=O)(O)CP(=O)(O)OP(=O)(O)O)[C@H](O)[C@H]1O,outcome,[3],inactive
same,outcome,[4],inactive
COc1cc(C[C@@H](C)N)c(OC)cc1I,outcome,[3],inactive
same,outcome,[4],inactive
CN1CCC23CCCC[C@H]2C1Cc1ccc(O)cc13 (stereo partly drawn),outcome,[3],inactive
same,"activity change, negative = inhibition",[5],0.333% (inactive)
same,max response,[5]; [7],15.7%
same,max response,[5]; [8],15.2%
same,outcome,[4],inactive
CCCN(CCC)[C@@H]1CCc2c(F)ccc(O)c2C1,outcome,[3],inactive
same,outcome,[4],inactive
COc1cc(C=C(C#N)C#N)cc(O)c1O,outcome,[3],inactive
same,"activity change, negative = inhibition",[5],-2.14% (inactive)
same,max response,[5]; [7],23.5%
same,max response,[5]; [8],22.3%
same,outcome,[4],inactive
NC(Cn1ccc(=O)[nH]c1=O)C(=O)O (stereo not drawn),outcome,[3],inactive
same,"activity change, negative = inhibition",[5],-1.49% (inactive)
same,max response,[5]; [7],-18.2%
same,max response,[5]; [8],-23.6%
same,outcome,[4],inactive
C/C1=C/C[C@@H](/C(C)=C/c2csc(C)n2)OC(=O)C[C@H](O)C(C)(C)C(=O)[C@H](C)[C@@H](O)[C@@H](C)CCC1,Potency,[1],19.5 nM (active)
same,Z-AUC,[1]; [6],-2.71
same,Z-AUC,[1]; measured here: PEO4 Z-AUC,-2.82
COC(=O)C(N)CCCN=C(N)N[N+](=O)[O-] (stereo not drawn),outcome,[3],inactive
same,outcome,[4],inactive
CC(C)(O)C1C2OC(=O)C1[C@]1(O)C[C@H]3O[C@]34C(=O)O[C@H]2[C@]14C (stereo partly drawn) (tested in a mixture with another compound),outcome,[3],inactive
same,outcome,[4],inactive
CCN1C[C@]2(C)CC[C@H](O)[C@@]34[C@@H]5C[C@@H]6[C@@H](OC)C[C@@](O)(C5[C@H]6O)[C@@H](C[C@@H]23)[C@@H]14,outcome,[3],inactive
same,"activity change, negative = inhibition",[5],1.56% (inactive)
same,max response,[5]; [7],-17.1%
same,max response,[5]; [8],-16.8%
same,outcome,[4],inactive
C=CCN1CC[C@@]2(C)c3cc(O)ccc3CC1[C@@H]2C,outcome,[3],inactive
same,"activity change, negative = inhibition",[5],-0.315% (inactive)
same,max response,[5]; [7],26.7%
same,max response,[5]; [8],28.1%
same,outcome,[4],inactive
CCCCN1C2CCC1CC(OC(c1ccc(F)cc1)c1ccc(F)cc1)C2 (stereo not drawn),outcome,[3],inactive
same,outcome,[4],inactive
CCCN1CCCC(c2cccc(O)c2)C1 (stereo not drawn),outcome,[3],inactive
same,outcome,[4],inactive
COc1ccc2c3c1O[C@H]1C(=O)CC[C@@]4(O)C(C2)N(CC2CC2)CCC314 (stereo partly drawn),outcome,[3],inactive
same,outcome,[4],inactive
CC1Cc2cc3c(cc2C(c2ccc(N)cc2)=NN1)OCO3 (stereo not drawn),outcome,[3],inactive
same,"activity change, negative = inhibition",[5],1.87% (inactive)
same,max response,[5]; [7],56.1%
same,max response,[5]; [8],60.1%
same,outcome,[4],inactive
CCNC(=O)[C@H]1O[C@@H](n2cnc3c(N)ncnc32)[C@H](O)[C@H]1O,outcome,[3],inactive
same,outcome,[4],inactive
CCN(CC)C(=O)N[C@@H]1C[C@@H]2c3cccc4[nH]cc(c34)C[C@H]2N(C)C1,outcome,[3],inactive
same,"activity change, negative = inhibition",[5],-3.98% (inactive)
same,max response,[5]; [7],28.2%
same,max response,[5]; [8],24%
same,outcome,[4],inactive
NCC#Cc1ccccc1,outcome,[3],inactive
same,"activity change, negative = inhibition",[5],-4.59% (inactive)
same,max response,[5]; [7],-80.1%
same,max response,[5]; [8],-81.6%
same,outcome,[4],inactive
CCCN1CCC[C@@H]2Cc3n[nH]cc3C[C@H]21,outcome,[3],inactive
same,"activity change, negative = inhibition",[5],3.49% (inactive)
same,max response,[5]; [7],9.58%
same,max response,[5]; [8],14.1%
same,outcome,[4],inactive
C[C@]12CC[C@H]3[C@@H](CCC4C[C@H](O)CC[C@@]43C)[C@@H]1CC[C@@H]2O (stereo partly drawn),outcome,[3],inactive
same,outcome,[4],inactive
CCCN1CCC[C@@H](c2cccc(C#N)c2)C1,outcome,[3],inactive
same,outcome,[4],inactive
CN1C[C@@H](CS(=O)(=O)N(C)C)C[C@@H]2c3cccc4c3c(cn4C)C[C@H]21,outcome,[3],inactive
same,outcome,[4],inactive
CCCN(CCC)C(=O)Cc1c(-c2ccc(Cl)cc2)nc2c(Cl)cc(Cl)cn12,outcome,[3],inactive
same,outcome,[4],inactive
C[N+]1(C)C2CC(OC(=O)C(CO)c3ccccc3)CC1C1OC12 (stereo not drawn),outcome,[3],inactive
same,"activity change, negative = inhibition",[5],0.686% (inactive) and -2.43% (inactive)
same,max response,[5]; [7],53.9% and -15.4%
same,max response,[5]; [8],52.9% and -17%
same,outcome,[4],inactive
N#CC(=Cc1ccc(O)c(O)c1)C(N)=S,outcome,[3],inactive
same,outcome,[4],inactive
CCC(CO)NC(=O)[C@@H]1C=C2c3cccc4[nH]cc(c34)C[C@H]2N(C)C1 (stereo partly drawn),outcome,[3],inactive
same,"activity change, negative = inhibition",[5],0.713% (inactive)
same,max response,[5]; [7],-10.2%
same,max response,[5]; [8],-11.2%
same,outcome,[4],inactive
CC12CCC3C(CCC4=C(O)C(=O)CCC43C)C1CCC2=O (stereo not drawn),outcome,[3],inactive
same,outcome,[4],inactive
CCCC[N+]1(C)C2CC(OC(=O)C(CO)c3ccccc3)CC1C1OC12 (stereo not drawn),outcome,[3],inactive
same,"activity change, negative = inhibition",[5],-1.49% (inactive)
same,max response,[5]; [7],13.3%
same,max response,[5]; [8],13.7%
same,outcome,[4],inactive
